# Compounds without any hit were thinned out: in the full panel of roughly 79,000, 15% have a hit. A number with no mark means an inactive call. Calls of active or inactive are those of the source. Rule as the data show it: active = growth inhibition above about 70%; inactive = the rest.
# Assay: NCI Yeast Anticancer Drug Screen. Data for the mec2-1 strain (AID 157)
# Conditions: S. cerevisiae mec2-1 strain, at 50.0 µM (retest, dose inferred, filed as 5.0), hits give high values
# Method in brief: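 Readout is yeast growth inhibition, normalised to vehicle-treated controls, in the mec2-1 strain exposed to compound.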
row,SMILES,growth inhibition
1,CCCOC(=O)C(S)C(S)C(=O)OCCC (configuration not stated),32%
2,CCC(C)(C)c1cc(Br)c(NS(=O)(=O)c2ccc(NC(C)=O)cc2)c(Br)c1,65%
3,Cn1c2c(c3nc(N)nc(N)c3c1=O)CCc1ccccc1-2,31%
4,Cc1ccc(C(O)CCN2CCOCC2)c(C)c1 (configuration not stated),61%
5,COC(=O)CCCC(=O)NC1=C(Nc2ccccc2)C(=O)c2ccccc2C1=O,41%
6,Oc1cc(Br)cc2cccnc12,99% (active)
7,COC(=O)Cc1cn[nH]c1C(=O)OC,-45%
8,O=C1CCCCCCC2=C1C(Sc1ccccc1)CC2 (configuration not stated),25%
9,CC/C(=C1\C=CC(=O)S1)C(CC)c1ccc(OC(C)=O)cc1 (configuration not stated),99% (active)
10,COc1ccc(C2=C(Cl)C(=O)N(c3ccc(C)cc3)C(=O)C2(Cl)Cl)cc1,36%
11,CN(C)C1C[C@@H](O[Si](C)(C)C(C)(C)C)C=C1S(=O)(=O)c1ccccc1 (some centres not stated),100% (active)
12,NC(=O)C(=O)N/N=C/c1ccc([N+](=O)[O-])o1,31%
13,O=C(O)C1CCC(CC2CC3CCC2C3)CC1 (configuration not stated),54%
14,CCCCCCCCCCCCOCC[N+](CCO)(CCO)Cc1ccccc1,99% (active)
15,Cc1cc(C)cc([C@H](C)N=Cc2cc(Br)ccc2O)c1,95% (active)
16,C=CC1(c2ccc(OC)cc2)OCCCO1,99% (active)
17,CC(C)CCOC(=O)c1ccc(O)cc1.[Zn+2],32%
18,C/C=C/C=C\C1OC(O)([C@H](CC)C(=O)NC/C=C/C=C(\C)[C@H](OC)C(C)C2OC(\C=C/C=C/C=C(\C)C(=O)c3c(O)ccn(C)c3=O)[C@H](O)[C@@H]2O)C(O)C(O)C1(C)C (some centres not stated),-18%
19,O=c1cccccc1[O-].O=c1cccccc1[O-].O=c1cccccc1[O-].[Dy+3],18%
20,CCCC(=O)Oc1ccc(-c2ccc(Br)cc2)cc1,93% (active)
21,Oc1c(Cl)c(Cl)c(O)c2c1CCCC2,99% (active)
22,Clc1nc(Cl)nc(N2CCCc3ccccc32)n1,78% (active)
23,CC[C@H]1CN2CCc3cc(OC)c(OC)cc3[C@@H]2C[C@@H]1C[C@H]1NCCc2cc(OC)c(OC)cc21,-2%
24,S=C(NCCc1ccccc1)N/N=C/c1ccc(Cl)cc1,54%
25,O=C(O)Cc1ccc2c(c1O)C(=O)c1ccccc1C2=O,31%
26,CC1CCN(C(=S)NNC(C)c2cc3ccccc3cn2)CC1 (configuration not stated),98% (active)
27,Cc1c[nH]c(C(=O)O)c1-c1ccc2c(-c3ccccc3)nc3ccccc3n12,99% (active)

# Same assay, conditions: S. cerevisiae mec2-1 strain, at 50.0 µM, hits give high values
row,SMILES,growth inhibition
1,CC(CN(C)C)C(=O)/C=C/c1c(Cl)cccc1Cl (configuration not stated),46.4%
2,COc1ccc(C(=O)c2cc(Br)ccc2O)cc1,71.9% (active)
3,COc1cccc(OC)c1C(=O)/C=C/c1ccccc1,45%
4,S=C(Nc1ccc(Cl)c(Cl)c1)SC1CCCCC1,64.2%
5,Cc1sc(N=Nc2c(O)[nH]c3ccccc23)nc1-c1ccccc1,-2.15%
6,O=C(NC(c1ccccc1)N1CCOCC1)c1ccccc1 (configuration not stated),95.6% (active)
7,Cc1nc2ccc3c(ccc4nc(C)c(N=Nc5ccc(C(=N)N)cc5)c(O)c43)c2c(O)c1N=Nc1ccc(C(=N)N)cc1,95.6% (active)
8,CN(C)CCNC(=O)C(c1ccccc1)c1ccccc1,94.7% (active)
9,CCOc1ccc(C(=O)CCN2CCOCC2)cc1,42.1%
10,O=S(Nc1ccccc1Br)c1ccccc1 (configuration not stated),24.1%
11,CSC(=S)N/N=C(\C)c1ccc[nH]1,90.8% (active)
12,Cc1ccc(Cl)cc1NN,99.2% (active)
13,C[C@]12CC[C@H](O)C[C@@H]1CC[C@@H]1[C@@H]2CC[C@]2(C)[C@@H](c3cc(C(F)(F)F)n[nH]3)CC[C@@H]12,61.6%
14,CCCOC(=O)C(S)C(S)C(=O)OCCC (configuration not stated),2.15%
15,CCC(C)(C)c1cc(Br)c(NS(=O)(=O)c2ccc(NC(C)=O)cc2)c(Br)c1,8.05%
16,Cn1c2c(c3nc(N)nc(N)c3c1=O)CCc1ccccc1-2,26.3%
17,Cc1ccc(C(O)CCN2CCOCC2)c(C)c1 (configuration not stated),45.1%
18,COC(=O)CCCC(=O)NC1=C(Nc2ccccc2)C(=O)c2ccccc2C1=O,14.5%
19,Oc1cc(Br)cc2cccnc12,92% (active)
20,COC(=O)Cc1cn[nH]c1C(=O)OC,0.7%

row,SMILES,growth inhibition
1,O=C1CCCCCCC2=C1C(Sc1ccccc1)CC2 (configuration not stated),52.4%
2,CC/C(=C1\C=CC(=O)S1)C(CC)c1ccc(OC(C)=O)cc1 (configuration not stated),89.3% (active)
3,COc1ccc(C2=C(Cl)C(=O)N(c3ccc(C)cc3)C(=O)C2(Cl)Cl)cc1,96.8% (active)
4,CN(C)C1C[C@@H](O[Si](C)(C)C(C)(C)C)C=C1S(=O)(=O)c1ccccc1 (some centres not stated),47.8%
5,NC(=O)C(=O)N/N=C/c1ccc([N+](=O)[O-])o1,25.4%
6,O=C(O)C1CCC(CC2CC3CCC2C3)CC1 (configuration not stated),88.5% (active)
7,CCCCCCCCCCCCOCC[N+](CCO)(CCO)Cc1ccccc1,99.5% (active)
8,Cc1cc(C)cc([C@H](C)N=Cc2cc(Br)ccc2O)c1,95.8% (active)
9,C=CC1(c2ccc(OC)cc2)OCCCO1,92.4% (active)
10,CC(C)CCOC(=O)c1ccc(O)cc1.[Zn+2],65.6%
11,C/C=C/C=C\C1OC(O)([C@H](CC)C(=O)NC/C=C/C=C(\C)[C@H](OC)C(C)C2OC(\C=C/C=C/C=C(\C)C(=O)c3c(O)ccn(C)c3=O)[C@H](O)[C@@H]2O)C(O)C(O)C1(C)C (some centres not stated),9.5%
12,O=c1cccccc1[O-].O=c1cccccc1[O-].O=c1cccccc1[O-].[Dy+3],92.8% (active)
13,CCCC(=O)Oc1ccc(-c2ccc(Br)cc2)cc1,93.6% (active)
14,Oc1c(Cl)c(Cl)c(O)c2c1CCCC2,99.5% (active)
15,Clc1nc(Cl)nc(N2CCCc3ccccc32)n1,70.9% (active)
16,CC[C@H]1CN2CCc3cc(OC)c(OC)cc3[C@@H]2C[C@@H]1C[C@H]1NCCc2cc(OC)c(OC)cc21,-4.65%
17,S=C(NCCc1ccccc1)N/N=C/c1ccc(Cl)cc1,74.3% (active)
18,O=C(O)Cc1ccc2c(c1O)C(=O)c1ccccc1C2=O,67.2%
19,CC1CCN(C(=S)NNC(C)c2cc3ccccc3cn2)CC1 (configuration not stated),75.7% (active)
20,Cc1c[nH]c(C(=O)O)c1-c1ccc2c(-c3ccccc3)nc3ccccc3n12,91% (active)

# — PubChem BioAssay (NCI)
